Screening results from PubChem.
Rows were chosen to be rich in hits. Some 3% of all compounds tested hit in one or more screens of this group.
Nrf2 activator – Nrf2 pathway activation; AREc32 ARE-luciferase reporter (MCF7-derived line), luminescence, 24 h; Potency, µM (doses to about 46.1 µM), for inactives: top-dose activation, hits mostly activators; hit rate 0.31% among 410,000; also: % of control where 0% means no effect; nearly all actives have a fitted effect of over 65% in size
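Quantitative high-throughput format: AREc32 reporter cells, 1000 per well, received compound by pin transfer and were incubated 24 hr at 37 deg C, 5% CO2, before Steady-Glo luminescence detection.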
TrxR1 substrate – substrates of rat thioredoxin reductase 1; AID 588456; Potency, µM (series often up to 114 µM), inactives show top-dose activity change, negative = substrate turnover; purified TrxR1 substrate turnover, NADPH consumption readout; hit rate 0.01% among 390,000; O89049; also: % is scaled to controls: 0 for no effect and ±100 for the full control effect; nearly all actives have a fitted effect of over 50% in size
Target sequence (O89049 whole entry, looked up): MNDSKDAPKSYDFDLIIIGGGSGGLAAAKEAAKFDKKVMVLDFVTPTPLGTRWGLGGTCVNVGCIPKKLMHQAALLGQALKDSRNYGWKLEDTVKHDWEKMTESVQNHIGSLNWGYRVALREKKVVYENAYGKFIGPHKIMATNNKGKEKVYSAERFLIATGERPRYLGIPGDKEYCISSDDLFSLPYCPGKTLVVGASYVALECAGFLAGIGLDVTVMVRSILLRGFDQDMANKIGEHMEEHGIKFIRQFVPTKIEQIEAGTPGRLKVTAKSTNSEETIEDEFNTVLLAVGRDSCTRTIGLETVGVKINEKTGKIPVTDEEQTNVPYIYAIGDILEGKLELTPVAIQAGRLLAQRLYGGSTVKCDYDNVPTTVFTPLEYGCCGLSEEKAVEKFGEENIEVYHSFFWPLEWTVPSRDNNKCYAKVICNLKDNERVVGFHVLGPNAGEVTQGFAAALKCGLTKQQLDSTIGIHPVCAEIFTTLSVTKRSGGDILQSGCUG
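Rat TrxR1, dispensed at 90 nM, was prereduced with 400 uM NADPH (final) for 5 min at ~22 deg C, then incubated with compound 15 min before 400 uM selenite. A first-read NADPH fluorescence drop versus no-compound background flagged substrates.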
A549 viability – kills or reduces viability of A549 cells in Nrf2 counter-screen; A549 ARE-Fluc cells, CellTiter-Fluor viability, 18-24 h; Potency, µM (series often up to 46 µM), for inactives: at the highest dose activity change, negative = cytotoxicity, most hits filed as inhibitors; hit rate 0.16% among 390,000; AID 504648; also: % is scaled to controls: 0 for no effect and ±100 for the full control effect
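Cytotoxicity counterscreen: CellTiter-Fluor fluorescence was measured in A549 ARE_Fluc cells after 18-24 h of compound exposure in a concentration series. The subsequent BugLite luminescent read reports ARE-luciferase activity.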
GALK inhibitor – galactokinase (human) inhibition | hit rate 0.007% among 270,000 | Potency, µM (series often up to 57.5 µM), for inactives: at the highest dose activity change, negative = inhibition, usual class: inhibitors | AID 1868 | Purified GALK, Kinase-Glo residual ATP luminescence; also: % is scaled to controls: 0 for no effect and ±100 for the full control effect
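Human GALK (5 nM) with 35 uM ATP and 100 uM galactose in 20 mM HEPES pH 8.0, 5 mM MgCl2, 60 mM NaCl, 1 mM DTT, 0.01% BSA. After 1 h at room temperature, leftover ATP was read by Kinase-Glo Plus luminescence.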
Nrf2 inh – inhibitors of Nrf2 signaling. A549 ARE-Fluc reporter, luciferase luminescence, 18-24 h. Potency, µM (top dose mostly 46 µM), for the others: top-dose activity change, negative = inhibition, most hits filed as inhibitors. hit rate 2.1% among 360,000; also: % is scaled to controls: 0 for no effect and ±100 for the full control effect; nearly all actives have a fitted effect of over 60% in size
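A549 ARE_Fluc cells (5000/well, 5% FBS OPTI-MEM) pre-incubated 2 h, then treated with compounds 18-24 h at 37C/5% CO2 in concentration-response. CellTiter-Fluor viability read first; BugLite luciferase luminescence after 15 min at room temperature gives Nrf2 activity.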
rTrxR1 inhibitor – blocks rat thioredoxin reductase 1; Potency, µM (series often up to 114 µM), inactives show at the top dose activity change, negative = inhibition, most hits filed as inhibitors; hit rate 1% among 390,000; recombinant rTrxR1, NADPH fluorescence consumption, selenite substrate; O89049; also: % is scaled to controls: 0 for no effect and ±100 for the full control effect; nearly all actives have a fitted effect of over 65% in size
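Rat TrxR1 (90 nM in the dispensed reagent) was pre-reduced with 400 uM NADPH for 5 min at room temperature, then incubated with compound for 15 min. After 400 uM selenite was added, NADPH fluorescence (Ex 340/Em 450 nm) was followed for 8 min.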
* = called active by the depositor; ! = not confirmed by another sample; [ ] = dose if it differs, or a comment. Calls follow the shape of the dose curve; as a rule, active = well fitted curve in the direction sought with a large enough effect; inconclusive = small, poorly fitted or top-dose-only effect, or another doubt; inactive = no such curve, though single readings can be large; an effect the other way counts as inactive or inconclusive. Potency is read from the fitted curve at half-maximal effect.

`CCOC(=O)C1CCN(C(=O)Nc2ccc3c(c2)nc(C)n3C)CC1` gave Nrf2 activator 2%, TrxR1 substrate 6%, A549 viability 2%[1.84 µM], GALK inhibitor -1%, Nrf2 inh 19% and rTrxR1 inhibitor 12%.
COc1ccc(-c2csc3nc(C)nc(N4CCCCC4)c23)cc1OC was read as Nrf2 activator 16µM*, TrxR1 substrate -1%[57.1 µM], A549 viability -1%, GALK inhibitor 7%, Nrf2 inh -20% and rTrxR1 inhibitor 16%[57.1 µM].
Screening COc1nc(N/N=C/c2cc3c(cc2Br)OCO3)nc(N2CCOCC2)n1 returned Nrf2 activator 2%, TrxR1 substrate -11%, A549 viability 13%, GALK inhibitor -2%, Nrf2 inh 16µM* and rTrxR1 inhibitor -13%.
Cn1c(SCc2ccccc2Cl)nc2c([nH]c3ccccc32)c1=O was read as Nrf2 activator 0%, TrxR1 substrate 1%[57.1 µM], A549 viability 7% and rTrxR1 inhibitor 32%[57.1 µM].
CCOC(=O)N1CCN(C(=O)C2CCCN(S(=O)(=O)c3ccc(OCC)cc3)C2)CC1 (centres undefined) was read as Nrf2 activator -1%, TrxR1 substrate -5%, A549 viability -5%, GALK inhibitor 3%, Nrf2 inh inconclusive and rTrxR1 inhibitor -2%.
COc1ccc(N2CCN(C(=S)Nc3cccc(C)c3C)CC2)cc1 was read as Nrf2 activator 0%, TrxR1 substrate 12%, A549 viability inconclusive, GALK inhibitor -2%, Nrf2 inh 26µM* and rTrxR1 inhibitor 29%.
For COc1ccc(-c2sc3ccc(N4CCOCC4)cc3c2C#CC(C)(C)O)cc1 the results were Nrf2 activator 4%, TrxR1 substrate 8%, A549 viability -5%, Nrf2 inh 7% and rTrxR1 inhibitor 2%.
`O=S(=O)(c1cccs1)N1CCN(c2ccnc3cc(Cl)ccc23)CC1` gave Nrf2 activator 0%, TrxR1 substrate -2%[57.1 µM], A549 viability inconclusive, GALK inhibitor 2%, Nrf2 inh inconclusive and rTrxR1 inhibitor 5%[57.1 µM].
Screening CCOc1ccc(C2/C(=C(/O)c3ccc(F)cc3)C(=O)C(=O)N2CCCN(C)C)cc1 (centres undefined) returned Nrf2 activator 0%, TrxR1 substrate 4%[57.1 µM], A549 viability -6%, GALK inhibitor 1% and rTrxR1 inhibitor 10%[57.1 µM].
Screening O=C1CSC2(C(=O)N(Cc3cccc(F)c3)c3ccccc32)N1c1cccc(C(F)(F)F)c1 (centres undefined) returned Nrf2 activator 0%, TrxR1 substrate -4%, A549 viability -14%, Nrf2 inh 23µM* and rTrxR1 inhibitor 23%.
CCOc1cc(CNCCSc2nnnn2C)cc(Br)c1OCc1ccccc1F was read as Nrf2 activator 5%, TrxR1 substrate -8%[57.1 µM], A549 viability inconclusive, GALK inhibitor 5%, Nrf2 inh 23µM* and rTrxR1 inhibitor 8%.
For Cc1cc(=O)oc2cc(OCc3ccc(C(=O)N4CCN(c5ccccc5)CC4)cc3)ccc12 the results were Nrf2 activator 5%, TrxR1 substrate 51%[57.1 µM], A549 viability -8%, GALK inhibitor 0%, Nrf2 inh 18µM* and rTrxR1 inhibitor -12%[57.1 µM].
For CC(C)c1cc(C(C)C)c(S(=O)(=O)Nc2cccc3cccnc23)c(C(C)C)c1 the results were A549 viability 11% and Nrf2 inh inconclusive.
O=C1CC(N2CCN(c3ccccn3)CC2)C(=O)N1CC(c1ccccc1)c1ccccc1 (centres undefined) was read as Nrf2 activator 2%, TrxR1 substrate -6%, A549 viability -10%, GALK inhibitor -2%, Nrf2 inh inconclusive and rTrxR1 inhibitor 25µM*.
`COC(=O)c1ccc(NC(=O)CC2C(=O)N(c3ccccc3)C(=O)N2Cc2ccc(F)cc2)cc1` (centres undefined) gave Nrf2 activator 8%, TrxR1 substrate -7%, A549 viability -7%, Nrf2 inh 21% and rTrxR1 inhibitor 1%.
Screening CCOc1ccc(S(=O)(=O)NCC(c2ccco2)S(=O)(=O)c2ccc(F)cc2)cc1 (centres undefined) returned Nrf2 activator 6%, TrxR1 substrate 0%[57.1 µM], A549 viability -2% and rTrxR1 inhibitor 11%[57.1 µM].
CSC1=C(C#N)C(c2ccccc2C)C(C#N)=C(N)N1 (centres undefined) was read as Nrf2 activator 0%, TrxR1 substrate -4%, GALK inhibitor -1%, Nrf2 inh inconclusive and rTrxR1 inhibitor 50µM*.
For CC(=O)c1c(C)[nH]c(C(=O)CSc2nc3ccccc3n2C)c1C the results were Nrf2 activator 2%, TrxR1 substrate -5%[11.4 µM], A549 viability -3%, GALK inhibitor 3%, Nrf2 inh 15µM* and rTrxR1 inhibitor 11%[11.4 µM].
For O=C(CSc1nc2nn(-c3ccccc3)c(=O)c-2c2n1CCCCC2)Nc1cccc(F)c1 the results were Nrf2 activator 0%, TrxR1 substrate 0%, A549 viability -9%, Nrf2 inh 9.2µM* and rTrxR1 inhibitor 19%.
CCC(C)N1C(=O)S/C(=C/c2ccc3c(c2)n(C)c(=O)n3C)C1=O (centres undefined) was read as Nrf2 activator 3%, TrxR1 substrate 4%[57.1 µM], A549 viability -11%, GALK inhibitor -1%, Nrf2 inh inconclusive and rTrxR1 inhibitor 14%[57.1 µM].
`CCn1c(=S)[nH]c2cc(Cl)ccc21` gave Nrf2 activator 2%, TrxR1 substrate 0%, A549 viability 12%, Nrf2 inh -11% and rTrxR1 inhibitor 11%.
`N#CCCn1cc(/C=C2\NC(=S)N(c3ccccc3)C2=O)c(-c2ccc(-c3ccccc3)cc2)n1` gave Nrf2 activator 0%, TrxR1 substrate 3%, A549 viability 21µM*, GALK inhibitor 1%, Nrf2 inh 18µM* and rTrxR1 inhibitor 27%[57.1 µM].
For O=c1[nH]c(-c2ccc(-c3cccc(Cl)c3)o2)nc2ccccc12 the results were Nrf2 activator 1%, TrxR1 substrate 13%, A549 viability 1%, Nrf2 inh inconclusive and rTrxR1 inhibitor 50µM*.
For CC1C(=O)Nc2ccc(S(=O)(=O)Nc3ccccc3Br)cc2NC1=O (centres undefined) the results were Nrf2 activator 0%, TrxR1 substrate 5%[57.1 µM], A549 viability 2%, Nrf2 inh 16µM*! and rTrxR1 inhibitor 1%[57.1 µM].
